Assay outcomes (PubChem)
TDP1 cell CPT: growth inhibition of DT40 Tdp1-/-;hTDP1 cells with camptothecin (screen for TDP1 inhibitors); chicken DT40 Tdp1-/-;hTDP1 cells + 20 nM CPT, ATP luminescence, 48 h; AID 686979; actives 12% (n = 420,000); Potency, µM (highest dose often 46.2 µM), for the others: at the top dose activity change, negative = growth inhibition, hits mostly inhibitors; also: potency is read from the fitted curve at half-maximal effect; nearly all actives have a fitted effect of over 55% in size
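Chicken DT40 Tdp1-/- cells stably complemented with human TDP1 were seeded at 400 cells/well in medium containing 20 nM camptothecin, exposed to pin-transferred compounds, and grown at 37 °C for at least 48 hr. Viability was read as ATP luminescence.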
IL1B secr inh: blocks inflammasome-driven IL-1 beta release. THP-1 LPS/ATP IL-1B secretion, AlphaLISA, 16 h; stronger effect = lower value. activity change, % at 57.5 µM. actives 4.7% (n = 360,000). AID 743279; in the data active = activity change below about -50%; inconclusive = mostly about -30% to -49%
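THP-1 cells pretreated 1 hr with compounds (up to 57.5 uM final), then stimulated with LPS (250 ng/mL final) plus ATP (1.25 mM final); secreted IL-1B measured by AlphaLISA after 16 hr, decreased signal indicating inhibition.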
TDP1 cell noCPT: qHTS for Inhibitors of human tyrosyl-DNA phosphodiesterase 1 (TDP1): qHTS in cells in absence of CPT. DT40 Tdp1-/- hTDP1 cells, no CPT, ATP luminescence, 48 h. Potency, µM (doses to about 46.2 µM), without a hit: at the top dose activity change, negative = growth inhibition, usual class: inhibitors. actives 15% (n = 420,000). AID 686978, 2013; also: potency is read from the fitted curve at half-maximal effect; nearly all actives have a fitted effect of over 55% in size
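No-CPT arm: Tdp1-/-;hTDP1 DT40 cells (400/well) plus compounds, incubated ≥48 hr at 37 °C. Readout CellTiter-Glo luminescence.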
Six1-Eya2 inh: Six1/Eya2 interaction inhibition. actives 0.56% (n = 360,000). activity change, % (test concentration not listed). AID 651725. AlphaScreen GST-Six1/His-Eya2 binding, biochemical; stronger effect = lower value. Q15475+O00167; in the data active = activity change below about -65%; inconclusive = mostly about -30% to -63%
Target sequence (O00167 whole entry, looked up): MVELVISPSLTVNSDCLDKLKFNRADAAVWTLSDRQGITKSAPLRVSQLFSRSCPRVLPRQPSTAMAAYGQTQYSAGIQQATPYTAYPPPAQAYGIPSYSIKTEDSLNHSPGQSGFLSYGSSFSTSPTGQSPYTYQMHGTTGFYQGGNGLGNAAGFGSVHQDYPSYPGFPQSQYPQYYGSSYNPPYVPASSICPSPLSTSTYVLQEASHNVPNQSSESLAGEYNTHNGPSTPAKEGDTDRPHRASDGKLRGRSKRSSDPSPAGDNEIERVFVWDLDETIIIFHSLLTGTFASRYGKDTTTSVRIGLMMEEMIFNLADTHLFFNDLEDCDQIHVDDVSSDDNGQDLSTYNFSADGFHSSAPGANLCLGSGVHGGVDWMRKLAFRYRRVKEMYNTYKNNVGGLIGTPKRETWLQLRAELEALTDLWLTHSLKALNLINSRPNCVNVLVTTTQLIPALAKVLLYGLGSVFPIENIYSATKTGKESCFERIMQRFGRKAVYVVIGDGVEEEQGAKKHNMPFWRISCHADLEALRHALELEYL
Target sequence (Q15475 whole entry, looked up): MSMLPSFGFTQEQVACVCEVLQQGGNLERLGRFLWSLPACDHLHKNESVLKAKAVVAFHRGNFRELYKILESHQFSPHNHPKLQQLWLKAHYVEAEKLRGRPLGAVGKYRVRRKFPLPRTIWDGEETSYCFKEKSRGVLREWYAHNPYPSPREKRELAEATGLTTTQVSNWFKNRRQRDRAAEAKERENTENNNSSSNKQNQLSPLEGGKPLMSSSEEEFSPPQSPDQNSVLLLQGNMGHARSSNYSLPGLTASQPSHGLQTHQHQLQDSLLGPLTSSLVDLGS
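GST-Six1 + His-Eya2 (5X stock: 250/500 nM); Tris pH 8.0, 300 mM NaCl, 0.05% BSA, 0.02% Tween 20; GSH donor/Ni acceptor beads; 1 h 37 °C dark; AlphaScreen readout.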
TDP1 inh: inhibitors of human tyrosyl-DNA phosphodiesterase TDP1; actives 0.28% (n = 350,000); Q9NUW8; Potency, µM (doses to about 130 µM), for the others: top-dose activity change, negative = inhibition, hits mostly inhibitors; recombinant TDP1, AlphaScreen DNA substrate cleavage; also: potency is read from the fitted curve at half-maximal effect; nearly all actives have a fitted effect of over 40% in size
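Enzyme-compound mixtures sat 15 min at room temperature, followed by a 5 min reaction with 15 nM final substrate and 10 min with AlphaScreen beads. Recombinant human Tdp1 was used at 1 nM final.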
CtBP-E1A blk: CtBP/E1A binding inhibition; actives 0.49% (n = 340,000); AID 651724; AlphaScreen GST-E1A/His-CtBP binding, 1536-well; stronger effect = lower value; activity change, % (concentration not given with the values); in the data active = activity change below about -65%; inconclusive = mostly about -30% to -63%
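GST-E1A and His-tagged CtBP (125 nM each as 5X stock) were preincubated with pin-transferred compound for 2 h at 37 °C in the dark, then glutathione donor and nickel acceptor beads were added for 1 h before AlphaScreen reading.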
The depositor's hits bear a star; ? = inconclusive; / = not tested or not shown; [ ] = dose if it differs, or a comment. The list is not random: actives were taken first. Their share in the collection is about 18%. Unless noted, calls follow the shape of the dose curve; as a rule, active = well fitted curve in the direction sought with a large enough effect; inconclusive = small, poorly fitted or top-dose-only effect, or another doubt; inactive = no such curve, though single readings can be large; an effect the other way counts as inactive or inconclusive. % is scaled to controls: 0 for no effect and ±100 for the full control effect.

SMILES | TDP1 cell CPT | IL1B secr inh | TDP1 cell noCPT | Six1-Eya2 inh | TDP1 inh | CtBP-E1A blk
COc1ccc(N(CC(=O)N2CCN(c3ccc(Cl)cc3)CC2)S(=O)(=O)c2c(C)n[nH]c2C)cc1 | ? | -62.4* | ? | -7.0 | 2.6% | -13.9
CS(=O)(=O)N(CC(=O)N1CCCCCC1)c1cc(Cl)ccc1Cl | -6.1% | -14.4 | -0.5% | 1.5 | / | 5.9
O=C(N/N=C/c1cccnc1)c1cc2c(ccc3ccccc32)o1 | -20.4% | -4.5 | ? | -10.7 | -5.3% | -12.2
Cc1cc(C(=O)CN2C(=O)C(=O)N(Cc3ccco3)C2=O)c(C)n1CCc1ccccc1 | 23.1µM* | 11.4 | 18.4µM* | -13.7 | 3.1% | -3.3
COc1ccc(C(=O)N2CCC(C(=O)O)CC2)cc1 | -6.3% | 10.2 | 6.9% | 5.1 | 5.1% | 3.6
Cc1cc2c(ncn2C)c(NS(=O)(=O)c2ccc(Cl)cc2)c1C | -1.3% | -5.2 | -10.5% | 1.5 | -0.5% | 3.4
COc1ccc(S(=O)(=O)N(C)C[C@H]2Oc3ccc(NS(=O)(=O)c4ccccc4)cc3C(=O)N([C@H](C)CO)C[C@@H]2C)cc1 | -26.1% | ? | -9.1% | 2.2 | -5.5% | 0.4
CCCN1CC=C2C(C#N)=C(N)C(C#N)(C#N)C(c3cccc(OC)c3OC)C2C1 (stereo not drawn) | ? | -0.4 | ? | -13.6 | 2.1% | 8.8
CN1C(=O)C(O)(CC(=O)/C=C/C=C/c2ccccc2)c2ccccc21 (stereo not drawn) | ? | ? | ? | 0.4 | 3.6% | 19.3
CCn1nc(C)cc1C(=O)NC1CCCc2c1cnn2-c1ccc(C)c(C)c1 (stereo not drawn) | ? | 24.2 | ? | 2.0 | 5.6% | -3.0
O=C(/C=C/c1ccccc1)c1cc(Br)ccc(=O)c1O | 3.66µM* | -58.6* | 4.61µM* | -24.9 | / | -1.4
CCN(CC(=O)NCCC1=CCCCC1)S(=O)(=O)c1ccccc1 | -28.4% | 0.0 | ? | 2.2 | / | -11.3
COc1ccc(-c2cc(C(=O)N3CCN(c4ccccc4)CC3)c3ccccc3n2)cc1 | 3.26µM* | 96.8 | 4.61µM* | -5.4 | 3.7% | 8.1
COc1ccc(CC(=O)N(c2ccccc2)c2nc(C)cs2)cc1 | 18.4µM* | ? | 13µM* | -1.6 | 5.5% | -1.5
CC12CCC(=O)N1C(C(=O)N1CCN(c3ccc(C(F)(F)F)cc3[N+](=O)[O-])CC1)CS2 (stereo not drawn) | 20.6µM* | 0.0 | 25.9µM* | -0.3 | 2.2% | -2.2
CCOC(=O)C1=CN2CCC[C@H]2CC1=O | -9.9% | 54.9 | 2.7% | 0.0 | 0.5% | -0.9
CC(C)c1ccc(NC(=O)CCS(=O)(=O)c2ccc(Br)s2)cc1 | 18.4µM* | / | 16.4µM* | / | -5.5% | /
Cc1nc(SCC(=O)NCc2cccs2)nc(C)c1C | 14.5% | 36.9 | 5.3% | -2.5 | 0.0% | 11.1
CC(=O)OC(C)(C)C1Cc2cc3ccc(=O)oc3cc2O1 (stereo not drawn) | -14.1% | 1.6 | 16.4% | 0.6 | -6.1%[56.1 µM] | 3.9
Cc1nc2ncnn2c(N2CCCC(C(=O)Nc3ccccc3Br)C2)c1C (stereo not drawn) | ? | 7.5 | 14.6µM* | -4.7 | 5.3% | 5.5
Cc1ccc(/C=N\NC(=O)C2CC(=O)N(c3ccccc3)C2)o1 (stereo not drawn) | 2.6% | / | -19.0% | -5.9 | 2.5% | 0.7
O=C(COc1ccc(F)cc1)Nc1ccc2nc(SCC(=O)N3CCCC3)sc2c1 | 11.6µM* | / | 23.1µM* | / | / | /
